“And” between values parts separate entries of the source, which are not always exact repeats. Equal values may be shown once. The source holds several records for some structures; these can differ, active in one and inactive in another. The source made the active and inactive calls. Rule for the calls: active = hit-call score of the fitted dose curve at least 0.9, where 1 is the maximum; inactive = score below 0.9.
read-out: C-C motif chemokine 2 (Homo sapiens) (UniProt P13500); assay: BSK_KF3CT_MCP1: BioMAP Diversity Plus: KF3CT Assay for Monocyte Chemoattractant Protein 1 (MCP1/CCL2) Biomarker Activity (AID 2283073); settings: primary human keratinocytes with fibroblasts; actives raise or lower the signal
Procedure: BSK_KF3CT is a cell-based, multiplexed-readout assay that uses keratinocytes and foreskin fibroblasts, a human skin primary cell co-culture, with measurements taken at 24 hours after chemical dosing in a 96-well plate.BSK_KF3CT_MCP1 is an assay component measured in the BSK_KF3CT assay. It measures MCP-1 antibody related to regulation of gene expression using ELISA technology.Data from the assay component BSK_KF3CT_MCP1 was analyzed into 1 assay endpoint. This assay endpoint, BSK_KF3CT_MCP1, was analyzed with bidirectional fitting relative to DMSO as the negative control and baseline of activity. Using a type of binding reporter, gain or loss-of-signal activity can be used to understand changes in the signaling as they relate to the gene CCL2. Furthermore, this assay endpoint can be referred to as a primary readout, because this assay has produced multiple assay endpoints where this one serves a signaling function. To generalize the intended target to other relatable targets, this assay endpoint is annotated to the cytokine intended target family, where the subfamily is chemotactic factor.
The levels of cell surface (or secreted, indicated by the prefix "s") biomarker endpoints were measured by ELISA. Overt cytotoxicity to cells in confluent adherent cultures (all systems other than the BT system) was assessed by measuring total protein levels using sulforhodamine B (SRB) staining in parallel cultures at the time of biomarker measurements, indicated as SRB endpoints. For proliferation assays for adherent cell types, individual cell types are cultured at sub-confluence and relative cell numbers quantified by SRB staining at time points optimized for each system (48 h: 3C and CASM3C systems; 72 h: BT and HDF3CGF systems; 96 h: SAg system). SRB was performed by staining cells with 0.1% SRB after fixation with 10% TCA and reading wells at 560 nm.Viability and proliferation of PBMC (T cells) was quantified by Alamar Blue reduction for the SAg and BT systems. For PBMC viability (referred to as PBMC Cytotoxicity within the assay endpoint names), cells were plated (75,000/well in a 96-well plate) and then chemical samples added for 1 h before addition of activators, SEB and TSST-1 (20 ng/mL final concentration each). Cells were incubated for 90 h. Then, Alamar Blue (20 uL/well) (Invitrogen, Cat DAL1100) was added for 6 h, and the plates were read with a fluorescence microplate reader at 546/580 nm (excitation/emission). For PBMC proliferation, cells were plated and activated as above but incubated for only 16 h prior to addition of Alamar Blue. Plates were read after 6 h.

Structure (SMILES)	outcome	AC50
O=S(=O)(O)C(F)(F)C(F)(F)C(F)(F)C(F)(F)F	inactive	–
CCCCCCCCOC(=O)c1ccccc1C(=O)OCCCCCCCC	inactive	–
ClC(Cl)=C(c1ccc(Cl)cc1)c1ccc(Cl)cc1	–	20 µM (active)
CCC(=O)O[C@H]1CC[C@H]2[C@@H]3CCC4=CC(=O)CC[C@]4(C)[C@H]3CC[C@]12C	inactive	–
ClC1=C(Cl)[C@]2(Cl)[C@@H]3[C@@H](Cl)[C@H]4O[C@H]4[C@@H]3C1(Cl)C2(Cl)Cl	inactive	–
O=C(NC(=O)c1c(F)cccc1F)Nc1cc(Cl)c(OC(F)(F)C(F)F)c(Cl)c1	inactive	–
CC1=C2C[C@H]3[C@@H](CC=C4C[C@@H](O)CC[C@@]43C)[C@@H]2CC[C@]12O[C@@H]1C[C@H](C)CN[C@H]1[C@H]2C	inactive	–
Cc1ccccc1[N+](=O)[O-]	inactive	–
O=C(O)C(F)(F)C(F)(F)C(F)(F)C(F)(F)C(F)(F)C(F)(F)C(F)(F)C(F)(F)F	inactive	17.7 µM (active) and 24.9 µM (active)
Oc1ccc(C(c2ccc(O)cc2)(C(F)(F)F)C(F)(F)F)cc1	–	17.7 µM (active)
CCC(C)c1cc([N+](=O)[O-])cc([N+](=O)[O-])c1O (stereo not given)	–	11.6 µM (active)
CCC(C)(c1ccc(O)cc1)c1ccc(O)cc1	inactive	–
ClC1=C(Cl)[C@]2(Cl)[C@@H]3[C@@H]4C[C@@H]([C@H]5O[C@@H]45)[C@@H]3[C@@]1(Cl)C2(Cl)Cl	inactive	–
CCOP(=S)(OCC)SCSC(C)(C)C	inactive	–
N#Cc1ccc(N(CC(N)=O)CC(F)(F)F)cc1C(F)(F)F	inactive	–
Clc1ccc(C(c2ccccc2Cl)C(Cl)(Cl)Cl)cc1 (stereo not given)	–	10.7 µM (active)
CCCCCCCCCC[N+](C)(C)CCCCCCCCCC	–	4.69 µM (active)
CCCCCCOC(=O)c1ccccc1C(=O)OCCCCCC	inactive	–
O=NN(c1ccccc1)c1ccccc1	inactive	–
ClC1=C(Cl)[C@]2(Cl)[C@@H]3[C@H]4C[C@H]([C@@H]5O[C@H]45)[C@@H]3[C@@]1(Cl)C2(Cl)Cl	inactive	–

Structure (SMILES)	outcome	AC50
Cc1ccccc1O	inactive	–
Nc1ccc(-c2ccc(N)cc2)cc1	inactive	–
CC(C)(O)C(=O)Nc1ccc([N+](=O)[O-])c(C(F)(F)F)c1	inactive	–
CCNc1nc(NC(C)C)nc(SC)n1	inactive	–
CC(C)C(=O)OCC(C)(C)C(OC(=O)C(C)C)C(C)C (stereo not given)	inactive	–
Cc1cccc(C)c1N	inactive	–
CC#Cc1cc(C)nc(Nc2ccccc2)n1	inactive	–
COc1ccc(O)c(C(C)(C)C)c1	inactive	–
Clc1ccc(Cl)cc1	inactive	–
CCOC(=O)C(O)(c1ccc(Cl)cc1)c1ccc(Cl)cc1	inactive	–
c1cc2ccc3cccc4ccc(c1)c2c34	inactive	–
Cc1ccc(O)c(C)c1	inactive	–
NS(=O)(=O)C(F)(F)C(F)(F)C(F)(F)C(F)(F)C(F)(F)C(F)(F)C(F)(F)C(F)(F)F	–	33.4 µM (active) and 48.9 µM (active) and 52.2 µM (active)
Cc1cc(O)ccc1Cl	inactive	–
CCOCCOC(C)=O	inactive	–
C1CC2OC2CC1C1CO1 (stereo not given)	inactive	–
Cc1ccccc1CO[C@@H]1C[C@@]2(C(C)C)CC[C@]1(C)O2	inactive	–
CC(c1ccc(O)cc1)(c1ccc(O)cc1)c1ccc(O)cc1	–	20 µM (active)
COS(=O)(=O)OC	inactive	–

From PubChem BioAssay (EPA / NIEHS)
